In paper PMC7819943, “Rice protein-binding microarrays: a tool to detect cis-acting elements near promoter regions in rice”:
Whole data set: some 39,000 sequences, median “fluorescence intensity (a.u.)” near 4,300, cut for the highest 2% near 39,000. The entries come from a sample that favours the highest values as a whole.

These sequences were tested against T1, OsSMF1 (Oryza sativa, UniProt Q6ZLB0 1-436) (assay: protein-binding microarray (RPBM); PBS, 2% BSA, 51.3 ng/ul salmon testes DNA, 50 uM zinc acetate, 200 nM TF, 25 C, 1 h; high values mean tight binding). Conditions: protein: recombinant; tags: N-terminal polyhistidine and DsRed monomer fusion (pET32a); chain copies: 2; label: CyDye5-dUTP incorporated in the synthesized complementary strand; 3' TTTTT single-stranded linker to array surface; dsDNA, one strand shown.
T1 sequence: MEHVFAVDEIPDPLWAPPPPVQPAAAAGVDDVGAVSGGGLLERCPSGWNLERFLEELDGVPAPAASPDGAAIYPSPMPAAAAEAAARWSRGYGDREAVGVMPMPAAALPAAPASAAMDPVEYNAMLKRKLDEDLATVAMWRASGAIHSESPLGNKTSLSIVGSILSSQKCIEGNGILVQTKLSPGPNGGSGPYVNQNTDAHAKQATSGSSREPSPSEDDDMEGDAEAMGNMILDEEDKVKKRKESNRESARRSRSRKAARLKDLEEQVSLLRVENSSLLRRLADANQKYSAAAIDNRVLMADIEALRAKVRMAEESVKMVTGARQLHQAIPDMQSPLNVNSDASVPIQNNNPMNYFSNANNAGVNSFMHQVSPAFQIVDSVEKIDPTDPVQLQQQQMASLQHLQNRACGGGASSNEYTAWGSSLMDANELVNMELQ
Method in brief: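 Polyhistidine-tagged DsRed fusions of transcription factors, joined at the N-terminus, were expressed in E. coli BL21-CodonPlus and isolated on Ni–NTA. They were incubated at 200 nM for 1 h at 25 °C on a custom Agilent array, double-stranded and BSA-blocked, in PBS with 2% BSA, salmon testes DNA and 50 µM zinc acetate. The binding signal is per-feature fluorescence intensity (arbitrary units) read on an Axon 4000B scanner after washing.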

**Q.** Which binding signal does the source give for “AGATTAGTTTTCCCATATATTTCTTGTCAGTCGTCGTCATCGGAGTCACCTAGTGCAG” here?
**A.** Its binding signal is 3760 fluorescence intensity (a.u.).

**Q.** How did the binding signal turn out when “AGGGAAAGATTCTAACAAATAAAGAAAAGAACAATGCAGCCGGAGTCACCTAGTGCAG” was run?
**A.** Its binding signal is 3260 fluorescence intensity (a.u.).

**Q.** “AGAGGGTGGAGGAGCTGACTAGATTGCACTAGGTCTCGATCGGAGTCACCTAGTGCAG” was tested. Which binding signal did it give?
**A.** The binding signal was 42000 fluorescence intensity (a.u.).

**Q.** “GTTTAGATGGTGGTTTTGGCTGACGTGTCACCTACGTGGCCGGAGTCACCTAGTGCAG” was tested. Which binding signal did it give?
**A.** Its binding signal is 24200 fluorescence intensity (a.u.).

**Q.** With “GGACACCCGCTCCGCGTCGCGCGCACGCTAGAAGAACTCCCGGAGTCACCTAGTGCAG” as the sequence, how does the binding signal read?
**A.** Its binding signal is 3140 fluorescence intensity (a.u.).

**Q.** With “GAGGGTTCTTGATGCGTGACCTGATGCGGGAGGCGTATTGCGGAGTCACCTAGTGCAG” as the sequence, how does the binding signal read?
**A.** Its binding signal is 39200 fluorescence intensity (a.u.).

**Q.** With “ATTTAATAAAACTTATTTGGTGTTGTAAATGTTGCTAAATCGGAGTCACCTAGTGCAG” as the sequence, how does the binding signal read?
**A.** The binding signal was 26700 fluorescence intensity (a.u.).

**Q.** Which binding signal does the source give for “AGTAGTATTGGCTTGGGGTGTTGCCACGTCATCACCTGGTCGGAGTCACCTAGTGCAG” here?
**A.** The binding signal was 55000 fluorescence intensity (a.u.).

**Q.** “GGGCGGAGCTAGAATAAAATAAAGGAGGGTTCCACTCGTTCGGAGTCACCTAGTGCAG” was tested. Which binding signal did it give?
**A.** The binding signal was 23100 fluorescence intensity (a.u.).

**Q.** Which binding signal does the source give for “ATGTCGTAGCTTTTAATTATATACTACTATAAATTTGATTCGGAGTCACCTAGTGCAG” here?
**A.** Its binding signal is 43700 fluorescence intensity (a.u.).

**Q.** How did the binding signal turn out when “TAATGAATTAGGGCATTGGATGTACCAACTTATGTTATATCGGAGTCACCTAGTGCAG” was run?
**A.** The binding signal was 23300 fluorescence intensity (a.u.).

**Q.** For “TCACCAATCACCTGCCCTCACACCAACACGCCACGCGAACCGGAGTCACCTAGTGCAG”, which binding signal is on record?
**A.** The binding signal was 3750 fluorescence intensity (a.u.).

**Q.** How did the binding signal turn out when “AAAATTCGAATCAGGCGGAGCCACCTCACCTCGCCGCGGCCGGAGTCACCTAGTGCAG” was run?
**A.** Its binding signal is 5020 fluorescence intensity (a.u.).

**Q.** For “AGAACCTTCCGCGCTTCCGTGCTCCCCACCGCCACCTCGCCGGAGTCACCTAGTGCAG”, which binding signal is on record?
**A.** Its binding signal is 3430 fluorescence intensity (a.u.).

**Q.** How did the binding signal turn out when “GGTGTCACGTAAGCGCCACGTCAGCGAACCGCCCTCCAAACGGAGTCACCTAGTGCAG” was run?
**A.** Its binding signal is 26600 fluorescence intensity (a.u.).

**Q.** Which binding signal does the source give for “CACGCGCCGGTGCCTTGCGCCGTCACCGTGCCAGCCCAGCCGGAGTCACCTAGTGCAG” here?
**A.** The binding signal was 5670 fluorescence intensity (a.u.).

**Q.** “TAGCCAGGAGGGAGGTGGCAAAACAGAATGATGGGAGGGACGGAGTCACCTAGTGCAG” was tested. Which binding signal did it give?
**A.** The binding signal was 3220 fluorescence intensity (a.u.).

**Q.** Which binding signal does the source give for “GTTGAGGTCTCGCGCTCCCGTCCTCGTCTCGTCCTCTCCCCGGAGTCACCTAGTGCAG” here?
**A.** Its binding signal is 21500 fluorescence intensity (a.u.).

**Q.** How did the binding signal turn out when “TAGCTCGTACTCCTACATCGTAGCCACCGCGCCTCCCATGCGGAGTCACCTAGTGCAG” was run?
**A.** The binding signal was 3640 fluorescence intensity (a.u.).

**Q.** For “TTTGTCTATAAATTTAGTCAAACTTGAAACAATTTGATTTCGGAGTCACCTAGTGCAG”, which binding signal is on record?
**A.** The binding signal was 14600 fluorescence intensity (a.u.).

**Q.** For “GTCTGGATCAGAGCTGTCCACATTGGTTGTATTCCTCTTTCGGAGTCACCTAGTGCAG”, which binding signal is on record?
**A.** The binding signal was 3620 fluorescence intensity (a.u.).

**Q.** How did the binding signal turn out when “GCGTCACGTTCCTGTCGGCGGCGGCCAACGTGGCCCGCGTCGGAGTCACCTAGTGCAG” was run?
**A.** The binding signal was 15200 fluorescence intensity (a.u.).

**Q.** With “GGCCCACGCCGGCAGATCAGGTGGGGAGAGAAGCTCCGCCCGGAGTCACCTAGTGCAG” as the sequence, how does the binding signal read?
**A.** Its binding signal is 14700 fluorescence intensity (a.u.).

**Q.** How did the binding signal turn out when “AGCAGGAGAAGGGACCGAGAGAAGAGTCGCAGAGAGAGAGCGGAGTCACCTAGTGCAG” was run?
**A.** The binding signal was 3660 fluorescence intensity (a.u.).

**Q.** How did the binding signal turn out when “CGCCGCCGGCCGCGCCGCCGCTGCCGCCGTCGCCCCGCGCCGGAGTCACCTAGTGCAG” was run?
**A.** Its binding signal is 3450 fluorescence intensity (a.u.).

**Q.** How did the binding signal turn out when “GCACATCGCGCTCGCCGAAGCAGAACCACGCGGCCACCGGCGGAGTCACCTAGTGCAG” was run?
**A.** The binding signal was 3240 fluorescence intensity (a.u.).

**Q.** How did the binding signal turn out when “CCGGTCGTCCGTCAGCATCCTCTCTTCCGTTGGTCATCCTCGGAGTCACCTAGTGCAG” was run?
**A.** The binding signal was 4550 fluorescence intensity (a.u.).

**Q.** For “AGAGGTTCAAACTGTATATGTTCTAGACCATTCACAAGCTCGGAGTCACCTAGTGCAG”, which binding signal is on record?
**A.** The binding signal was 64100 fluorescence intensity (a.u.).

**Q.** “ACGTGCTCAGTCATCATCCTCATGGCCGTTCCTTGCCGAACGGAGTCACCTAGTGCAG” was tested. Which binding signal did it give?
**A.** Its binding signal is 6930 fluorescence intensity (a.u.).

**Q.** For “AGGAATGCATTTGTGGTGGGTGCAGGTGCGCGGGTGGCGACGGAGTCACCTAGTGCAG”, which binding signal is on record?
**A.** Its binding signal is 3340 fluorescence intensity (a.u.).

**Q.** For “CTAGAGGAAGTGGGGAAGCCGACGACCCCACGTCTCGCCACGGAGTCACCTAGTGCAG”, which binding signal is on record?
**A.** The binding signal was 3940 fluorescence intensity (a.u.).

**Q.** Which binding signal does the source give for “GACTAACAAAATCGTTGAAACTTGCGAAGTTTCTTTTGATCGGAGTCACCTAGTGCAG” here?
**A.** Its binding signal is 64700 fluorescence intensity (a.u.).

**Q.** For “TAAAATAGTTTTAAAACTTTAAGTTGAAAGTAAATACTTTCGGAGTCACCTAGTGCAG”, which binding signal is on record?
**A.** The binding signal was 27900 fluorescence intensity (a.u.).

**Q.** For “TACTTTCAACTCTAACTTGAAAACTTTCAACTTTGACTTGCGGAGTCACCTAGTGCAG”, which binding signal is on record?
**A.** The binding signal was 3860 fluorescence intensity (a.u.).

**Q.** “CCACCCACGGAGCCAGCTCACTACCACCGTTTGTCGCCTCCGGAGTCACCTAGTGCAG” was tested. Which binding signal did it give?
**A.** The binding signal was 4360 fluorescence intensity (a.u.).

**Q.** For “ACATGTGTTCACGCGTGTGTATCTTCTACTCCCTCCGTTTCGGAGTCACCTAGTGCAG”, which binding signal is on record?
**A.** The binding signal was 43200 fluorescence intensity (a.u.).

**Q.** How did the binding signal turn out when “GTACTACTCCCTCCGTTTCTCCCTCCGTTTCAAAATGTTTCGGAGTCACCTAGTGCAG” was run?
**A.** The binding signal was 3220 fluorescence intensity (a.u.).

**Q.** How did the binding signal turn out when “TTCTTCCTCCGTCAGTTCATCATCTCTCTGTGTGTGTTTTCGGAGTCACCTAGTGCAG” was run?
**A.** Its binding signal is 3570 fluorescence intensity (a.u.).

**Q.** For “AATAATTTTCTCATTTTCTTTAACAGAAGATGACAATGCACGGAGTCACCTAGTGCAG”, which binding signal is on record?
**A.** Its binding signal is 34800 fluorescence intensity (a.u.).

**Q.** How did the binding signal turn out when “ACTCCCTCGACGGTTTTGGAGGGCGATTTTGCTGACGTGGCGGAGTCACCTAGTGCAG” was run?
**A.** The binding signal was 47600 fluorescence intensity (a.u.).

**Q.** With “AAACATTATTAAATAGGTGTATGAATGACAGTCATACTTGCGGAGTCACCTAGTGCAG” as the sequence, how does the binding signal read?
**A.** The binding signal was 3490 fluorescence intensity (a.u.).

**Q.** Which binding signal does the source give for “AGATGTGATACATTAGCATTCTAGCACGGCGGTGGCATTGCGGAGTCACCTAGTGCAG” here?
**A.** The binding signal was 3250 fluorescence intensity (a.u.).
